# Screening results deposited in PubChem by The Scripps Research Institute Molecular Screening Center.
# The list is not random: actives were taken first. Their share in the collection is about 2.3%.
# PAD4 inh: human PAD4 inhibitors, primary screen, biochemical, fluorescence polarization, 1536-well format | Protein-arginine deiminase type-4 (Homo sapiens), Q9UM07 | recombinant PAD4, RCA probe fluorescence polarization | inhibition, % at 6.36 µM | 330,000 tested, 0.41% active | AID 485272, 2010;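 active means percent inhibition above a cutoff equal to the mean of all tested compounds plus 3 SD, cut at about 15% in these data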;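 further: 0% = PAD4 with RCA probe and DMSO and 100% = probe without PAD4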
# PME-1 inh: PME-1 inhibitors via competitive probe labeling, primary screen, biochemical, fluorescence polarization, FP-Rh probe, HTS; recombinant PME-1; inhibition, % at 5.9 µM; 320,000 tested, 0.53% active;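 active means inhibition above the campaign mean of all compounds plus 3 SD, cut at about 26% in these data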;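 further: competitive labeling of PME-1 active site by serine hydrolase directed probe; 0% = PME-1 with DMSO and 100% = wells lacking PME-1 enzyme; inhibitors block probe labeling so polarization falls and inhibition rises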
# Target sequence (Q9Y570 whole entry, looked up): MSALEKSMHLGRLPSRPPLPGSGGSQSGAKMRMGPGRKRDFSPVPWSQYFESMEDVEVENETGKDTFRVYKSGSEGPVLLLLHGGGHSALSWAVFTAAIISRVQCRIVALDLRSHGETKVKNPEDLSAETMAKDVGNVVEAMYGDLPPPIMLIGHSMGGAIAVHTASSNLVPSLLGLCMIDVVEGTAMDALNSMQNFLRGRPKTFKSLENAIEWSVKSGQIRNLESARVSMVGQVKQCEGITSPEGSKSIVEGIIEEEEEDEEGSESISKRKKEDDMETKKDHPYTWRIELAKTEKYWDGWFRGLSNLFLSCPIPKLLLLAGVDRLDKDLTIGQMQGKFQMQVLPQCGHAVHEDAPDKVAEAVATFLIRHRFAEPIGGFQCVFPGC
# Fam108B counter: mouse Fam108B serine hydrolase inhibitors, primary screen, counter-screen for RBBP9 inhibitor project, biochemical, fluorescence polarization; 300,000 tested, 0.33% active; inhibition, % at 9.51 µM; recombinant Fam108B, FP-Rh probe fluorescence polarization; AID 1947, 2009;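 active means inhibition above the screen mean inhibition plus 3 SD, computed separately per campaign, cut at about 18% in these data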;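 further: inhibitors lower polarization as less probe binds the enzyme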
# pPAFAH FP inh: pPAFAH enzyme inhibitors, primary screen, biochemical, fluorescence polarization, human. inhibition, % at 3.39 µM. recombinant pPAFAH, FP-rhodamine probe fluorescence polarization. Platelet-activating factor acetylhydrolase (Homo sapiens), Q13093. 330,000 tested, 1.5% active;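 active means inhibition above the mean inhibition across the screen plus 3 SD, cut at about 25% in these data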;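 further: inhibitors block binding of the rhodamine activity-based probe so polarization drops; 0% = enzyme with DMSO and 100% = wells lacking pPAFAH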
# GSTO1 counter: inhibitors of recombinant GSTO1, primary screen, counter-screen for RBBP9 inhibitor project, biochemical, fluorescence polarization. 300,000 tested, 1.1% active. activity-based probe fluorescence polarization. AID 1974, 2009. Glutathione S-transferase omega-1 (Homo sapiens), P78417. inhibition, % at 5.96 µM;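 active means inhibition above the campaign mean inhibition plus 3 SD, cut at about 35% in these data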;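 further: 0% = GSTO1-1 with DMSO and 100% = wells lacking GSTO1-1 enzyme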
# pPAFAH FP conf: pPAFAH (PLA2G7) enzyme inhibitors, confirmation, biochemical, fluorescence polarization, human. shares compounds with pPAFAH FP inh. recombinant pPAFAH, FP-Rh probe fluorescence polarization. 2,300 tested, 72% active. inhibition, % at 3.39 µM;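 active means mean inhibition of the triplicate above the hit cutoff set for the earlier primary screen, cut at about 25% in these data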;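 further: 0% = enzyme with DMSO and 100% = wells lacking pPAFAH enzyme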
# Active calls of the source: *; · = no result shown.
SMILES,PAD4 inh,PME-1 inh,Fam108B counter,pPAFAH FP inh,GSTO1 counter,pPAFAH FP conf
COC(=O)c1c(NC(=O)C2CCCCC2C(=O)O)sc2c1CCCCC2 (stereo unspecified),-3,3,-2,-1,23,·
Cc1cc(NC(=O)CCN2C(=O)C3C4C=CC(C4)C3C2=O)ccc1Br (stereo unspecified),6,2,4,1,3,·
O=C(CSc1nc2nn(-c3ccccc3)c(=O)c-2c2n1CCCCC2)c1ccc(O)c(O)c1,-2,4,·,71*,·,86*
CCOc1ccc(-c2nc(CCl)cs2)cc1OC,4,-2,1,-1,29,·
CN(CCOc1ccc(Br)cc1)C(=O)CNC(=O)c1ccc2ccccc2c1,4,-9,-3,-6,9,·
O=C(Oc1ccc(Oc2ccccc2)cc1)N1CCC(O)CC1,1,0,-10,94*,-3,92*
COc1ccc(/C=N/NC(=O)c2cnccn2)cc1O,-1,5,4,3,2,·
O=C(CNC(=O)[C@@H]1Cc2ccccc2CN1)Nc1ccc2c(c1)OCCO2,-1,-4,-4,7,8,·
O=C(Cn1c(=O)n(Cc2ccco2)c(=O)c2c3c(sc21)CCCCC3)c1ccccc1,2,-12,-12,37*,4,11
CN1CCN(C(=O)CCc2nc3ccccc3n2-c2ccccc2)CC1,-5,5,4,10,4,·
O=C(/C=C/c1ccco1)OCC(=O)c1ccc(OC(F)F)cc1,-3,-4,·,55*,·,8
Cc1sc2ncnc(NCC3COc4ccccc4O3)c2c1C (stereo unspecified),-3,1,-2,6,0,·
O=C(Nc1cccc(F)c1)C1CCCN(S(=O)(=O)c2ccc(-n3cnnn3)cc2)C1 (stereo unspecified),-1,-6,1,1,-2,·
Fc1c(F)c(F)c(N=Cc2ccc3ncccc3c2)c(F)c1F,0,-2,0,-2,-4,·
C=C1c2cccc(O)c2C(=O)C2C(=O)[C@]3(O)C(=O)C(C(N)=O)C(=O)[C@@H](N(C)C)[C@@H]3[C@@H](O)[C@H]12 (stereo partly specified),-20,·,·,92*,·,9
CCOC(=O)/C(C#N)=C/Nc1ccccc1NS(=O)(=O)c1ccc(C)c(C)c1,-9,4,-3,1,10,·
S=C(NCc1ccco1)Nc1ccc(Cl)cn1,-6,6,-1,9,-2,·
O=C(Cn1c(=O)n(Cc2ccco2)c(=O)c2c3c(sc21)CCCCC3)Nc1ccccc1,1,-62,-37,3,6,·
CCOC(=O)c1c(C)[nH]c(N=Nc2cc(C(=O)O)cc(C(=O)O)c2)c1C,-3,0,4,35*,-1,2
CCOC(=O)/C(C#N)=C/Nc1ccccc1NS(=O)(=O)c1cccc(C(C)=O)c1,-32,2,1,35*,6,9
CCN=c1scc(C)n1/N=C/c1ccc(O)c(O)c1O,3,-4,5,46*,69*,11
CCc1ccc(/C=C/C(=O)c2cc(Br)ccc(=O)c2O)cc1,-8,4,13,70*,10,43*
O=C(O)c1ccc(-c2cccc(Cl)c2)o1,4,3,1,-4,5,·
CCc1cc(Cn2nc(-c3ccccc3)cc2C(=O)NCc2ccc(C)cc2)on1,-5,-31,-25,0,-47,·
CN(C)c1ccc(N2C(=O)CSC2=S)cc1,-37,-25,-9,37*,-65,0
SMILES,PAD4 inh,PME-1 inh,Fam108B counter,pPAFAH FP inh,GSTO1 counter,pPAFAH FP conf
Nc1ccc(C(=O)NCCCSc2ccccc2)cc1[N+](=O)[O-],0,-4,-1,8,3,·
COc1cc(OC)c(OC)cc1/C=C/c1cc(C(F)(F)F)[nH]c(=O)n1,-1,5,-1,0,-6,·
O=C(Nc1cccc(S(=O)(=O)NC2=NCCC2)c1)c1cc(-c2ccco2)nc2ccccc12,-6,6,8,43*,60*,22
CC(=O)Nc1ccc(NC(=O)CCS(=O)(=O)c2ccc3c(c2)oc(=O)n3C)cc1,1,-3,-1,5,2,·
CCc1ccc(Nc2n[n+](-c3ccccc3)c(-c3c(Cl)cccc3Cl)s2)cc1,3,7,5,56*,12,34*
CN(CCO)c1ccc(C=NNc2ccc([N+](=O)[O-])cc2S(=O)(=O)Nc2ccccc2C(=O)O)cc1,-7,·,·,49*,·,55*
